In the supplement of paper PMC8975748:
Where a name gives a salt, the structure may show the parent alone.

Test system: Saccharomyces cerevisiae BY4741 SeMeCo community
Experiment: z-score of subpopulation abundance vs DMSO median, subpopulation auxotrophic for HLM; higher = larger share of this subpopulation than in DMSO controls
Settings: 10 µM; 24 h; SM minimal medium; subpopulation (auxotrophy): HLM
Protocol: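 Fluorescent four-plasmid SeMeCo (self-establishing metabolically cooperating S. cerevisiae BY4741 community; plasmids pH-mRuby2, pL-mWasabi, pU-eCFP, pM-TagRFP657) was grown 24 h in minimal SM medium with each Selleck FDA-approved drug at 10 µM in 384-well plates. Cells were fixed and imaged by high-content confocal microscopy. For each auxotrophic subpopulation (and the prototroph), a z-score gives the deviation from the DMSO vehicle-control population median.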

| SMILES | z-score of subpopulation abundance |
| --- | --- |
| O=[N+]([O-])C(Br)(CO)CO [Bronopol] | -0.88 |
| N[C@@H]1C[C@H]1c1ccccc1 [Tranylcypromine (2-PCPA) HCl] | 0.39 |
| COc1ccc(C(CN(C)C)C2(O)CCCCC2)cc1 (centres undefined) [Venlafaxine HCl] | -0.22 |
| NC(=O)CN1CCCC1=O [Piracetam] | 1.38 |
| C=CC[C@]1(O)CC[C@H]2[C@@H]3CCC4=CC(=O)CCC4=C3C=C[C@@]21C [Altrenogest] | -0.47 |
| CN(C)[C@@H]1C(=O)C(C(N)=O)=C(O)[C@@]2(O)C(=O)C3=C(O)c4c(O)ccc(Cl)c4[C@@](C)(O)[C@H]3C[C@@H]12 [Chlortetracycline HCl] | -0.55 |
| NCCc1c[nH]c2ccc(O)cc12 [Serotonin HCl] | -0.77 |
| C=CN1CCCC1=O.II [Povidone iodine] | 0.98 |
| CC1(C)SC2C(N)C(=O)N2C1C(=O)O (centres undefined) [6-Aminopenicillanic acid] | -0.43 |
| Nc1ccncc1 [4-Aminopyridine] | -0.2 |
| CCOC(=O)Nc1ccc(NCc2ccc(F)cc2)cc1N [Retigabine 2HCl] | -0.02 |
| C[C@H]1O[C@H](O[C@H]2[C@H](O)[C@@H](O)[C@@H](O)[C@H](O)[C@@H]2O)[C@@H](N)C[C@@H]1NC(=N)C(=O)O [Kasugamycin hydrochloride] | -0.54 |
| C[N+]12CCC(CC1)C(OC(=O)C(O)(c1ccccc1)c1ccccc1)C2 (centres undefined) [Clidinium Bromide] | -0.26 |
| C=CCN1C[C@H](C(=O)N(CCCN(C)C)C(=O)NCC)C[C@@H]2c3cccc4[nH]cc(c34)C[C@H]21 [Cabergoline] | -0.2 |
| CN1[C@@H]2CC[C@H]1C[C@@H](OC(=O)[C@H](CO)c1ccccc1)C2 [Hyoscyamine] | 0.11 |
| CN(C)[C@@H]1C(=O)C(C(N)=O)=C(O)[C@@]2(O)C(=O)C3=C(O)c4c(O)cccc4[C@@](C)(O)[C@H]3[C@H](O)[C@@H]12 [Oxytetracycline (Terramycin)] | 2.78 |
| CN1c2ccccc2C(NCCCCCCC(=O)O)c2ccc(Cl)cc2S1(=O)=O (centres undefined) [Tianeptine sodium] | -0.48 |

| SMILES | z-score of subpopulation abundance |
| --- | --- |
| CN(C)C(=O)Oc1ccc[n+](C)c1 [Pyridostigmine Bromide] | 0.28 |
| C=C[C@H]1CN2CC[C@H]1C[C@H]2[C@H](O)c1ccnc2ccccc12 [Cinchonidine] | -0.4 |
| C=C(C)[C@H]1Cc2c(ccc3c2O[C@@H]2COc4cc(OC)c(OC)cc4[C@@H]2C3=O)O1 [Rotenone (Barbasco)] | 0.69 |
| Cn1cc(C2=C(c3cn(C4CCN(Cc5ccccn5)CC4)c4ccccc34)C(=O)NC2=O)c2ccccc21 | -1.27 |
| CC[C@@]1(O)C(=O)OCc2c1cc1n(c2=O)Cc2cc3ccccc3nc2-1 [Camptothecin] | -0.76 |
| CN(C)[C@@H]1C(=O)C(C(N)=O)=C(O)[C@@]2(O)C(=O)C3=C(O)c4c(O)cccc4[C@@](C)(O)[C@H]3[C@H](O)[C@@H]12 [Oxytetracycline Dihydrate] | -0.22 |
| COc1ccc2c3c([nH]c2c1)C(C)=NCC3 [Harmaline] | 2.63 |
| COc1ccc(C=O)cc1 [p-Anisaldehyde] | -0.78 |
| CC(=O)OCC1=C(C(=O)O)N2C(=O)C(N)C2SC1 (centres undefined) [7-Aminocephalosporanic acid] | -0.1 |
| CCOC(=O)Nc1ccc(NCc2ccc(F)cc2)cc1N [Retigabine] | 0.18 |
| CC[C@H]1CN2CC[C@]3(C(=O)Nc4ccccc43)[C@@H]2C[C@@H]1/C(=C\OC)C(=O)OC [Rhynchophylline] | 1.16 |
| COc1ccc2c(c1)[C@]13CCCC[C@@H]1[C@H](C2)N(C)CC3 [Dextromethorphan hydrobromide hydrate] | 0.03 |
| CC[C@@H](C(N)=O)N1CCCC1=O [Levetiracetam] | 0.21 |
| CC(NC(C)(C)C)C(=O)c1cccc(Cl)c1 (centres undefined) [Amfebutamone (Bupropion) HCl] | 0.09 |
| CNC1CC(N)C(O)C(OC2OC(CO)C(O)C3OC4(OC(C(N)CO)C(O)C(O)C4O)OC23)C1O (centres undefined) [Hygromycin B] | -0.02 |
| C#C[C@]1(O)C=C[C@H]2[C@@H]3CCC4=CC(=O)CC[C@@H]4[C@H]3CC[C@@]21CC [Gestodene] | -0.9 |
| CCN(C)C(=O)Oc1cccc([C@H](C)N(C)C)c1 [Rivastigmine] | -0.03 |
